About 83,000 compounds went through this panel and 20% of them were active in at least one assay; those are over-represented in the sample as a whole.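 Note: values are percent growth. 100 is the growth of untreated cells, values between 100 and 0 indicate rising inhibition; between -100 and 0 indicates cell death.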 A number with no mark means an inactive call. Active and inactive are the calls of the source. The calls were made as follows: active = growth percent below 10; inactive = the rest.

Common to all, as to assay: NCI-60 one-dose screen, 48 h (100 = growth as untreated, 0 = no growth, -100 = all killed)
Common to all, as to details: 10 µM unless noted

Assay [1] deals with DU-145 prostate.
Assay [2] relates to K-562 leukemia.
The test system of assay [3] is MALME-3M melanoma.
Assay [4] has as its system MDA-MB-231 breast.
Assay [5] has as its system RXF 393 renal.
The subject of assay [6] is SF-268 CNS.
The test system of assay [7] is SF-295 CNS.
Assay [8] has as its system SF-539 CNS.
For assay [9], the system named is UACC-257 melanoma.
The test system of assay [10] is M14 melanoma.

As to `Cc1cc(NS(=O)(=O)c2ccc(NC(=O)COc3ccc(-c4cc5ccccc5[nH]4)cc3)cc2)no1`, the growth in assay [1] was 18.5%; in assay [2] it was 6.89% (active); in assay [3] it was 47.6%; in [4], 18.9%; in assay [5], -24.6% (active); in assay [6], 27.3%. The growth in assay [7] is 8.98% (active); in assay [8] it was 6.2% (active); in assay [9], 56.9%; in assay [10], -15.4% (active).
As for `O=C1CC(c2ccsc2)c2snc(-c3ccc(Cl)cc3)c2N1` (stereo not given), the growth in assay [1] was 19.4%; in assay [2] it was 16.4%; in [3], 37.7%; in assay [4], 90%; in [5], 25.4%; in [6] it was 56.1%. The growth in assay [7] was 17.1%; in [8], 32.4%; in assay [9] it was 50%; in [10] it was 13.9%.
Regarding `COc1ccc(Sc2ccc3[nH]c(=O)nc(N)c3c2)cc1`, the growth in assay [1] was 108%; in [2], 100%; in [3] it was 102%; in assay [4], 91.5%; in assay [5], 101%; in assay [6], 107%. Also, the growth was 106% in [7], 105% in assay [8], 92% in assay [9] and 105% in assay [10].
Consider `Cc1nc(NN)c([N+](=O)[O-])c(NN)n1`, for which the growth in [1] is 109%; in assay [2], 93.6%; in assay [3] it was 106%; in assay [4] it was 107%; in [5], 160%; in assay [6], 102%. Also, the growth in assay [7] was 98.5%; in [8], 95.2%; in assay [9], 99.3%; in assay [10] it was 98.2%.
As for `COc1ccc2c(c1)c(=O)oc1c(C)c(OCC(C)=O)ccc12`, the growth is 86.8% in [1]; 102% in assay [2]; 112% in [3]; 114% in [4]; 103% in [5]; 85.6% in assay [6]. The growth in assay [7] is 93.9%; in assay [8], 94.3%; in assay [9] it was 96.2%; in [10] it was 112%.
As to `Clc1ccc(Nc2nc(Nc3ccccc3)nc(Nc3ccc(-c4cc(-c5ccc(Cl)cc5)on4)cc3)n2)cc1`, the growth in assay [1] was 32.6%; in assay [2], 40.2%; in [3] it was 64.5%; in assay [4], 60.5%; in assay [5], 74.6%; in assay [6], 61.7%. Further, the growth in [7] is 54%; in assay [8], 54.2%; in assay [9], 70.1%; in assay [10], 41.4%.
Take `CCOC(=O)c1[nH]c2cc(Cl)ccc2c1[C@@H](C(=O)NC(C)(C)C)N(CC)C(=O)CCCCC#Cc1cccc2c1CN(C1CCC(=O)NC1=O)C2=O` (stereo not given in full): the growth in assay [1] was 32.8%; in assay [2], 17.5%; in [3], -12.6% (active); in assay [4] it was -50.1% (active); in assay [5], -1.34% (active); in [6], 25%. The growth in assay [7] is -5.32% (active); in assay [8], 29.6%; in assay [9], 28.4%; in assay [10] it was 16.9%.
Consider `CCOC(=O)c1c(-c2cc(OC)c(OC)c(OC)c2)csc1N`, for which the growth in assay [1] is 101%; in assay [2] it was 45.5%; in assay [3], 92.1%; in [4] it was 105%; in [5] it was 93.2%; in assay [6], 94.5%. For the same compound, the growth in assay [7] was 65.4%; in assay [8] it was 94.7%; in [9] it was 104%; in [10] it was 89.8%.
For `Nc1cc(Br)c(-c2nnc(CCC(=O)c3nc4ccccc4[nH]3)o2)c(Br)c1`, the growth in assay [1] was 103%; in assay [2], 27%; in assay [3], 58.7%; in assay [4], 76.7%; in [5], 92.6%; in assay [6] it was 88.2%. Moreover, the growth is 66.3% in assay [7], 93.9% in [8], 90.7% in [9] and 79.8% in assay [10].
Take `COC1(OC)C2(Cl)C=C(c3ccccc3)C1(Cl)C(Cl)=C2Cl` (stereo not given): the growth in assay [1] was 113%; in assay [2] it was 88.8%; in [3], 97.9%; in [4], 110%; in assay [5], 104%; in assay [6] it was 101%. Moreover, the growth was 93.9% in assay [7], 91.5% in assay [8], 90.1% in assay [9] and 97.2% in assay [10].
As to `Cc1ccc(S(=O)(=O)c2ccc3[nH]c(=O)[nH]c(=O)c3c2)cc1`, the growth is 107% in [1]; 87.2% in assay [2]; 119% in assay [3]; 101% in assay [4]; 114% in [5]; 104% in assay [6]. The growth in assay [7] was 116%; in [8], 101%; in assay [9], 91.5%; in assay [10], 101%.
Regarding `CN(C)C(=S)SCN1C(=O)c2ccc([N+](=O)[O-])cc2S1(=O)=O`, the growth in assay [1] was 94.3%; in assay [2], 77.8%; in assay [3], 92.8%; in [4], 106%; in [5], 113%; in assay [6] it was 99.9%. The growth was 101% in [7], 102% in assay [8], 102% in assay [9] and 103% in assay [10].
Consider `COc1nc2c(cc1S(=O)(=O)c1ccccc1)CCc1c-2cnn1-c1cccc(Cl)c1`, for which the growth in [1] was 97%; in assay [2] it was 61.4%; in [3] it was 78.7%; in assay [4], 89.7%; in assay [5], 76.7%; in assay [6], 87.2%. The growth is 80.2% in [7], 81.7% in assay [8], 78.7% in [9] and 83.4% in assay [10].
Take `CCCCCCCCCCCC(=O)[O][Sn]([CH2]CCC)([CH2]CCC)[CH2]CCC`: the growth was -98.7% (active) in assay [1]; -29.9% (active) in assay [2]; -96.1% (active) in assay [3]; -94.6% (active) in assay [4]; -72.4% (active) in assay [5]; -83.7% (active) in assay [6]. Further, the growth in assay [7] is -83.8% (active); in assay [8], -97.7% (active); in assay [9], -96.5% (active); in assay [10], -99.6% (active).
As for `O=C1c2c(c3c4cc(Br)ccc4[nH]c3c3ccc4ccccc4c23)C(=O)N1O`, the growth was 103% in assay [1]; 71.6% in [2]; 126% in assay [3]; 81.7% in assay [4]; 103% in assay [5]; 81.1% in [6]. The growth was 84.7% in assay [7], 96.4% in assay [8], 88.5% in assay [9] and 94.1% in [10].
On to `COc1nc2c(cc1S(=O)(=O)c1ccccc1)CCc1c-2cnn1-c1ccccc1`, for which the growth is 95.4% in [1]; 54.1% in assay [2]; 69.2% in [3]; 89.2% in assay [4]; 94.4% in [5]; 86.8% in [6]. Also, the growth in assay [7] is 84.9%; in assay [8] it was 79%; in assay [9], 78.2%; in assay [10], 80.7%.
For the compound `COc1cc2cc(Oc3ccc(NC(=O)Nc4ccc(Cl)c(C(F)(F)F)c4)cc3)c(C)nc2cc1OCCN1CCCCC1`, the growth in assay [1] is -85.2% (active); in [2], -48.1% (active); in assay [3], -78.4% (active); in [4], -87.2% (active); in assay [5], 44.2%; in assay [6], 3.42% (active). Also, the growth in assay [7] is 57.5%; in assay [8], -89.8% (active); in assay [9], -49.4% (active); in assay [10], -67.4% (active).
Consider `COc1ccc(C(=O)C2=CC(=O)C(=O)C2)cc1OC`, for which the growth in assay [1] is 111%; in assay [2] it was 116%; in [3], 114%; in assay [4] it was 124%; in assay [5], 106%; in [6], 103%. The growth is 100% in [7], 95.5% in assay [8], 115% in [9] and 107% in assay [10].
Regarding `CSc1ccc(OC(C)=O)cc1C`, the growth in assay [1] is 94%; in assay [2] it was 114%; in assay [3] it was 95.5%; in assay [4], 113%; in [5], 98.5%; in assay [6], 94.3%. Also, the growth in assay [7] was 97.7%; in assay [8], 98.5%; in [9] it was 97.6%; in assay [10], 101%.
With `COc1cc(Cn2cc(F)c(=O)[nH]c2=O)cc(OC)c1`, the growth in assay [1] is 114% [50 µM]; in assay [2], 95.6% [50 µM]; in assay [3], 108% [50 µM]; in [4] it was 95.7% [50 µM]; in [5], 99.5% [50 µM]; in assay [6], 96.1% [50 µM]. Moreover, the growth in [7] was 101% [50 µM]; in [8], 101% [50 µM]; in assay [9], 110% [50 µM]; in [10] it was 100% [50 µM].
As for `C[C@H]1C(=O)C23CCC1C[C@@]21O[C@@H]2C(C)(C)C=CC(=O)C23COC1=O`, the growth in assay [1] was 104%; in assay [2], 104%; in assay [3], 110%; in [4], 118%; in [5] it was 108%; in assay [6], 104%. Besides, the growth in assay [7] is 110%; in assay [8] it was 111%; in assay [9], 98.7%; in assay [10] it was 102%.
As for `CCCCC(O)Cn1ncc(C(=O)OCC)c1NC(=O)NCc1ccccc1C(F)(F)F` (stereo not given), the growth in [1] was 102%; in assay [2] it was 71.8%; in [3] it was 93.2%; in assay [4], 92.2%; in assay [5] it was 106%; in assay [6] it was 97.7%. The growth in assay [7] is 94.3%; in assay [8], 95.9%; in assay [9], 93.7%; in assay [10], 95.2%.
On to `O=C1/C(=C/c2ccc(Cl)cc2)N=C(c2ccccc2)N1CCc1cccs1`, for which the growth in [1] was 48.4%; in assay [2] it was 62.3%; in [3], 65%; in assay [4], 64.8%; in [5], 69.9%; in [6], 74.7%. Also, the growth is 51.5% in assay [7], 40.3% in [8], 56.3% in [9] and 42.2% in assay [10].
`O=C1/C(=C/c2ccc([N+](=O)[O-])cc2)Oc2ccc(O)cc21`: the growth is 103% in assay [1]; 41.7% in assay [2]; 91.8% in [3]; 89% in [4]; 92.6% in assay [5]; 89.9% in [6]. The growth was 68.2% in assay [7], 86.4% in [8], 67.3% in [9] and 97.8% in assay [10].
On to `O=S(=O)(Nc1ccc(Cl)c(Cl)c1)c1ccc(-c2cnc(C3CC3)o2)cc1`, for which the growth in assay [1] was 15.3%; in assay [2], 16.2%; in assay [3], 53.3%; in assay [4] it was 28.4%; in assay [5], -19.4% (active); in [6], 47.7%. The growth is 14.9% in [7], -13.5% (active) in assay [8], 63.1% in [9] and 14.1% in assay [10].

(Values after PubChem BioAssay (NCI).)
